Assay results taken from ChEMBL document CHEMBL1157539, “Thousands of chemical starting points for antimalarial lead identification” (Nature, 2010).

Columns and labels:
Assay type in all cases: functional
Plasmodium falciparum [1] = assay: GSK_TCMDC: Inhibition of Plasmodium falciparum 3D7 in whole red blood cells, using parasite LDH activity as an index of growth. Test compounds present at 2uM
Plasmodium falciparum [2] = assay: GSK_TCMDC: Inhibition of Plasmodium falciparum Dd2 in whole red blood cells, using parasite LDH activity as an index of growth. Test compounds present at 2uM
HepG2 = assay: GSK_TCMDC: Percent inhibition of human HepG2 cell line. Test compounds present at 10uM.

SMILES | Inhibition (Plasmodium falciparum [1]) [%] | Inhibition (Plasmodium falciparum [2]) [%] | Inhibition (HepG2) [%]
COc1cc(NC(=O)/C=C/c2ccc(-c3ccccc3)cc2)ccc1OCCN(C(C)C)C(C)C.Cl | 94 | 62 | 58
O=C(CNC1CCCCC1)Nc1cccc(C(=O)Nc2cccc(C(F)(F)F)c2)c1.O=C(O)C(=O)O | 93 | 80 | 17
O=C(Nc1ccccc1)N1CCC(CN2CCOC(c3ccccc3)(c3ccccc3)C2)CC1 | 96 | 98 | 10
Cc1noc(-c2ccc(O)cc2O)c1-c1ccc2c(c1)OCCCO2 | 100 | 99 | 8
Br.CCSc1ccccc1CON1C(=N)N=C(N)NC1(C)C | 96 | 10 | 62
Cc1cccc2nc(-c3cccc(-c4ccc(NC(=O)Cc5ccccn5)cc4)c3)[nH]c12 | 94 | 57 | 25
O=C(O)c1cc(C(F)(F)F)co1 | 96 | 19 | 0
FC(F)(F)c1ccc2[nH]c(-c3ccc(-c4cccc(CNCCc5cccnc5)c4)s3)nc2c1.O=C(O)C(F)(F)F | 100 | 98 | 26
Cc1nc(-c2nc(NCCc3c(C)noc3C)ncc2-c2ccsc2)sc1C | 87 | 85 | 12
COc1ccccc1C1CCN(C2CCC(NC(=O)/C=C/c3ccc(OC(F)(F)F)cc3)CC2)CC1 (centres undefined) | 82 | 11 | 65
CCN(C(=O)c1ccc(NC(=O)c2cccs2)cc1)c1nc2c(C)cccc2s1 | 89 | 85 | 24
c1ccc(CCNc2nc(NCC(c3ccccc3)c3ccccc3)c3nc[nH]c3n2)cc1 | 100 | 95 | 9
Cc1ccc(/C=C/C(=O)NCCCCCN2CCCN(C(=O)Nc3ccc(Cl)c(Cl)c3)CC2)cc1 | 95 | 1 | 24
O=C(Nc1ccc(Br)cc1)N(CCN1CCOCC1)CC(O)COCc1ccc(F)cc1.O=C(O)C(F)(F)F (centres undefined) | 90 | 3 | 5
O=C(Nc1ccccc1)N(Cc1ccc(-c2cccc(CNC3CCCC3)c2)cc1)C1CCN(Cc2ccccc2)CC1.O=C(O)C(F)(F)F | 100 | 67 | 43
O=C(Nc1ccc(C(F)(F)F)cc1)c1cccc(S(=O)(=O)NC2CCN(Cc3ccccc3)C2)c1.O=C(O)C(F)(F)F (centres undefined) | 88 | 0 | 39
Cc1cccc(CNc2nccc3[nH]c4ccccc4c23)c1.O=C(O)C(F)(F)F | 92 | 51 | 14
COc1ccc2nccc([C@@H](O)CN3CCC(NCc4cc5cc([N+](=O)[O-])ccc5[nH]4)CC3)c2c1.O=C(O)C(=O)O | 99 | 57 | 29
CC(=O)Nc1nc(C(=O)Nc2ccc(-c3ccc(-c4nc5cccc(C)c5[nH]4)cc3)cc2)cs1 | 100 | 53 | 42
Cc1cnc(C(=O)Nc2ccc3c(c2)CCCN(Cc2c[nH]c4cnccc24)C3)cn1.O=CO | 92 | 20 | 0
COc1cc(Cc2cnc(N)nc2N)cc(OCCCCCC(=O)O)c1OC.Cl | 95 | 2 | 0
CC(CN1CCN(C)CC1)C(=O)Nc1cccc(-c2ccc(-c3nc4ccccc4[nH]3)cc2)c1 (centres undefined) | 95 | 38 | 2
O=C(/C=C/c1ccc(Cl)cc1)NCCCCCN1CCN(C(=O)C=Cc2ccc(Cl)c(Cl)c2)CC1.O=C(O)C(F)(F)F | 92 | 0 | 30
Nc1nccc2ccc(OC3CCCCC3)cc12.O=CO | 98 | 41 | 24

SMILES | Inhibition (Plasmodium falciparum [1]) [%] | Inhibition (Plasmodium falciparum [2]) [%] | Inhibition (HepG2) [%]
C[C@@H](Oc1cc(-n2cnc3ccc(NC(=O)CCN4CCCCC4)cc32)sc1C(N)=O)c1ccccc1Cl | 100 | 60 | 36
CC(=O)Nc1ccc(C(=O)Nc2cccc(-c3cccc(-c4nc5cc(F)ccc5[nH]4)c3)c2)cn1 | 99 | 98 | 0
CN(Cc1cc(C(F)(F)F)cc(C(F)(F)F)c1)C(=O)C1CNCC1c1ccc(F)cc1.Cl (centres undefined) | 92 | 4 | 1
CN1CCC(Oc2ccc(CN3CC[C@H](NC(=O)c4ccc(Cl)c(F)c4)C3)c3ccccc23)C1.O=C(O)C(F)(F)F (some centres undefined) | 100 | 65 | 51
O=C(Nc1cccc(-c2cccc(-c3nc4cc(C(F)(F)F)ccc4[nH]3)c2)c1)c1ccc(=O)[nH]n1 | 100 | 26 | 63
CCc1c(CCNCCCCCNCCc2ccc(OC)c(OC)c2CC)ccc(OC)c1OC.Cl | 100 | 1 | 59
CNC(=O)NC1=NC(C)(C)N(OCc2ccc(Cl)c(Cl)c2)C(NC(=O)NC)=N1 | 99 | 0 | 1
Cl.Cn1c(=O)n(C)c2cc(CNCCNc3ccnc4cc(Cl)ccc34)ccc21 | 100 | 96 | 17
COc1ccc(CNC2CCN(C)CC2)cc1-c1ccc(S(=O)(=O)NCc2ccccc2)c(C)c1.O=C(O)C(F)(F)F | 100 | 98 | 81
O=C(Nc1ccc(OC2CCN(Cc3ccco3)CC2)c(Cl)c1)c1ccc2ncccc2c1.O=C(O)C(F)(F)F | 97 | 40 | 0
Cc1nc2c(s1)c(=O)cc(CCc1cccc(F)c1F)n2CC(=O)N(Cc1ccc(-c2ccc(C(F)(F)F)cc2)cc1)C1CCN(C(C)C)CC1.O=C(O)C(O)C(O)C(=O)O | 100 | 82 | 98
O=S(=O)(Nc1cccc(CCN2CCCCC2CCN2CCCC2)c1)c1ccc2ccccc2c1 (centres undefined) | 91 | 40 | 22
CCCCCCOc1ccc(C(=O)N(Cc2ccccc2)c2c(-c3ccccc3)nc3cc(C)ccn23)cc1 | 95 | 96 | 0
CCOc1ccc(-c2nonc2NC(=O)c2ccccc2)cc1OCC | 99 | 100 | 6
COc1ccc(C2N=C(N)N=C(N)N2OCc2ccccc2)cc1OC.Cl (centres undefined) | 95 | 2 | 1
CCOc1ccccc1C=CC(=O)Nc1ccc2nc(N3CCN(C)CC3)cc(C)c2c1 | 100 | 91 | 16
Cc1nc(C)c(CC(=O)Nc2cccc(-c3cccc(-c4nc5cc(C(F)(F)F)ccc5[nH]4)c3)c2)s1 | 95 | 30 | 49
O=C(CCCCCNC(=O)c1ccc(O)c(-c2ccc(Cl)c(Cl)c2)c1)NCCN1CCCC1 | 90 | 2 | 0
CCSc1nc2sc3c(c2c(=O)n1-c1ccccc1)CCN(C)C3 | 83 | 71 | 16
O=C(C=Cc1ccc(F)cc1)N1CCN(S(=O)(=O)c2ccc(Cl)cc2)CC1 | 91 | 93 | 10
CCCC(=O)NC(NC(=S)Nc1ccc([N+](=O)[O-])cc1)C(Cl)(Cl)Cl (centres undefined) | 93 | 14 | 10
Br.CC1(C)NC(N)=NC(=N)N1OCCOc1cccc(C(F)(F)F)c1 | 93 | 97 | 67
COc1ccc2ncc(F)c([C@@H](O)CN3CCC(NCc4cc(C#N)c5c(c4)CCO5)CC3)c2n1 | 92 | 50 | 15
Cc1cc(F)ccc1Oc1nc(Nc2ccc(N3CCOCC3)c(F)c2)nc2c1S(=O)(=O)CCC2.Cl | 96 | 98 | 10
